Legend:
Assay in all cases: PBM binding z-score (relative to random genomic background probes); higher = stronger binding; sequences stand for … in GC…GCGATTGACAGCGTAGAATGAAGG
[1] = system: FXR:RXRa (NR concentration 270 nM, RXRa partner concentration 90 nM)
In short: (§1)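 Antibodies against each partner of ligand-free nuclear receptor dimers (one per run) detected binding on custom Agilent 4×180K protein-binding microarrays after 1 h incubation. The double-stranded probes had 34-nt variable regions carrying direct-repeat seeds, single-nucleotide variants, half-site ablations and random human genomic background sequences. Binding z-scores, from regression-normalized fluorescence, use the random background probes as reference.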

[2] = system: LXRa:RXRa (NR concentration 270 nM, RXRa partner concentration 90 nM)
In short: as §1

[3] = system: LXRa homodimer (NR concentration 270 nM)
In short: as §1

[4] = system: LXRb:RXRa (NR concentration 270 nM, RXRa partner concentration 90 nM)
In short: as §1

[5] = system: LXRb homodimer (NR concentration 270 nM)
In short: as §1

[6] = system: PPARa:RXRa (NR concentration 270 nM, RXRa partner concentration 90 nM)
In short: as §1

[7] = system: PPARg:RXRa (NR concentration 180 nM, RXRa partner concentration 90 nM)
In short: as §1

[8] = system: PPARg:RXRa 270nM:90nM, anti-RXR (NR concentration 270 nM, RXRa partner concentration 90 nM)
In short: as §1

[9] = system: PPARg:RXRa 30nM:10nM, anti-RXR (NR concentration 30 nM, RXRa partner concentration 10 nM)
In short: as §1

[10] = system: PPARg:RXRa 90nM:30nM, anti-RXR (NR concentration 90 nM, RXRa partner concentration 30 nM)
In short: as §1

[11] = system: PPARg:RXRa DBDmut IVT, anti-RXR (DBD mutation: RXRa K156A/R161A, NR concentration 270 nM, RXRa partner concentration 90 nM)
In short: as §1

[12] = system: PPARg:RXRa IVT, anti-PPARg (NR concentration 270 nM, RXRa partner concentration 90 nM)
In short: as §1

[13] = system: PPARg DBDmut:RXRa IVT, anti-PPARg (DBD mutation: PPARg1 K132A/R137A, NR concentration 270 nM, RXRa partner concentration 90 nM)
In short: as §1

[14] = system: PPARg DBDmut IVT, anti-PPARg (DBD mutation: PPARg1 K132A/R137A, NR concentration 270 nM)
In short: as §1

[15] = system: PPARg homodimer (NR concentration 180 nM)
In short: as §1

[16] = system: PXR:RXRa (NR concentration 270 nM, RXRa partner concentration 90 nM)
In short: as §1

[17] = system: PXR homodimer (NR concentration 270 nM)
In short: as §1

[18] = system: RARa:RXR (NR concentration 270 nM, RXRa partner concentration 90 nM)
In short: as §1

[19] = system: RARa homodimer (NR concentration 270 nM)
In short: as §1

[20] = system: RARb:RXRa (NR concentration 270 nM, RXRa partner concentration 90 nM)
In short: as §1

| Sequence | PBM binding z-score [1] | PBM binding z-score [2] | PBM binding z-score [3] | PBM binding z-score [4] | PBM binding z-score [5] | PBM binding z-score [6] | PBM binding z-score [7] | PBM binding z-score [8] | PBM binding z-score [9] | PBM binding z-score [10] | PBM binding z-score [11] | PBM binding z-score [12] | PBM binding z-score [13] | PBM binding z-score [14] | PBM binding z-score [15] | PBM binding z-score [16] | PBM binding z-score [17] | PBM binding z-score [18] | PBM binding z-score [19] | PBM binding z-score [20] |
| --- | --- | --- | --- | --- | --- | --- | --- | --- | --- | --- | --- | --- | --- | --- | --- | --- | --- | --- | --- | --- |
| ATCTCTAGGTAAGACTCAGTTAAGTGAAGAACGC | 0.573 | 0.359 | 0.508 | 0.191 | 0.75 | 0.00438 | 0.0664 | -0.0342 | 0.242 | -0.00989 | 1.7 | 1.21 | 0.936 | 1.52 | 0.709 | 0.115 | 0.648 | 0.211 | 1.29 | 0.0635 |
| GCTATTAGTTGAAAGGGCAACAGAATGATTCTCG | 0.533 | 0.675 | 0.402 | 0.947 | -0.00324 | 2.47 | 3.11 | 4.2 | 2.77 | 4.54 | 0.52 | 1.11 | 0.63 | 0.276 | 1.36 | 0.774 | 0.784 | 1.47 | 1.15 | 2.09 |
| CCTAACGGGTCACGAGGTTATAGCACGACGAGCG | 6.1 | 4.05 | 0.263 | 3.54 | -0.146 | 5.76 | 6.41 | 5.88 | 2.76 | 4.48 | 3.39 | 4.94 | 1.47 | 0.866 | 2.3 | 4.45 | 0.408 | 5.55 | 1.42 | 4.27 |
| GGAACGAGGGCAAATTGATAGCAGAGTTTGATGG | 0.902 | 0.348 | -0.101 | 0.452 | -0.144 | 1.73 | 1.16 | 0.944 | 0.134 | 0.629 | 3.46 | 2.68 | 0.618 | -0.23 | 0.358 | 0.625 | 0.703 | 0.402 | -0.436 | 2.23 |
| ACAATTAGTTGACTTAGGGCAACCGATACGACGC | 0.279 | 0.33 | 0.565 | 0.0599 | 0.612 | 0.00256 | 1.03 | 0.396 | 0.353 | 0.139 | 0.0819 | 0.506 | 0.981 | 1.45 | 0.921 | -0.00518 | 0.761 | 0.318 | 0.646 | 0.888 |
| AGAACGAGGGCAATGAGTTGATAGCTCGGGTGGC | 0.0898 | -0.196 | -0.745 | -0.286 | -0.548 | 1.23 | 1.03 | 0.695 | -0.213 | 0.434 | 3.68 | 2.41 | 0.337 | -0.763 | -0.195 | 1.36 | 5.33 | 0.0914 | -0.796 | 2.08 |
| ACACACAGGTGAGTGAAGGTAACTCAGCTGGACG | 0.469 | 0.195 | -0.241 | -0.0782 | -0.78 | 0.352 | 0.931 | 0.0284 | -0.027 | -0.278 | 0.846 | 1.04 | 0.1 | -0.00713 | 0.147 | -0.122 | -0.17 | 0.0752 | -0.0711 | 0.791 |
| GCAGACAGGTGAAGCGCAGGTAACTCAGGGTGGC | -0.663 | -0.276 | -0.718 | -0.713 | -1.29 | -0.0823 | 0.129 | -0.656 | -1.07 | -0.9 | 0.302 | 0.226 | -0.748 | -1.21 | -0.277 | -0.484 | -0.646 | -0.125 | -1.03 | 0.497 |
| TCTGCTAGGTCAGTTAGTCAGCTAACGAGCTGCC | 0.761 | 0.452 | -0.662 | 0.131 | -0.11 | 0.983 | -0.0973 | 1.33 | 1.2 | 1.46 | 2.31 | 2.39 | 0.967 | 0.0395 | -0.199 | 0.00438 | -0.871 | 0.377 | -0.653 | 2.89 |
| TCTTGTAGATCAACAGGACGTTAAGAAAGATCGA | 0.291 | 0.413 | -0.398 | 0.173 | -0.226 | 0.653 | 0.338 | 1.62 | 2.86 | 2.27 | 1.79 | 0.305 | 0.99 | 0.998 | 0.259 | 0.135 | -0.241 | 0.574 | 0.262 | -0.11 |
| ACTATCAGTTGACTTAGGGCAACCGATACGACGC | 0.0979 | 0.0623 | 0.0822 | -0.0416 | 0.543 | 0.113 | 0.908 | 0.0453 | 0.141 | 0.385 | -0.371 | 0.386 | 0.456 | 0.545 | 0.231 | -0.0461 | 0.241 | 0.465 | 0.08 | 0.877 |
| TATACAGAGTCAAAGGCCAGAGTACGAATGTCGA | 0.1 | 0.487 | 0.0394 | 0.0721 | 0.0425 | 1.1 | 2.17 | 2.98 | 1.53 | 2.73 | -0.677 | 0.809 | 0.657 | 0.798 | 0.172 | 0.3 | 0.152 | 0.733 | -0.267 | 1.19 |
| CAAACTAGGTCACCGAGGTCAAAGTCCGTGCGTA | 7 | 6.22 | 5.91 | 5.75 | 1.25 | 6.56 | 10.2 | 8.39 | 6.43 | 8.33 | 8.69 | 9.03 | 4.5 | 2.89 | 5.36 | 6.93 | 12.2 | 7.45 | 1.57 | 5.18 |
| CATACAGGGTCAGCTAGGCCATAGTAGGGACGGC | 4.59 | 3.07 | -0.118 | 2.31 | 0.267 | 4.32 | 3.69 | 2.95 | 1.21 | 1.9 | 0.879 | 2.3 | 0.763 | 0.466 | 1.7 | 2.69 | 0.334 | 3.47 | 0.85 | 4.01 |

— the supplement of paper PMC6555819
